# Values joined by “and” are separate entries in the source; they are usually repeats but may differ in a detail not shown here. Equal values may be shown once. Inconclusive results are not listed. Where a call stands in place of a potency, no number is given. Some compounds were tested as several samples or in several runs, with calls that do not always agree. Active and inactive are the calls of the source. Unless noted, calls come from the whole dose curve; as a rule, active = well fitted curve in the direction sought with a large enough effect; inconclusive = small, poorly fitted or top-dose-only effect, or another doubt; inactive = no such curve, though single readings can be large; an effect the other way counts as inactive or inconclusive.
# How the values were obtained:
# [1] = A High-Content qHTS Against Drug Library for the Identification of Small Molecules that Inhibit DYT1 Early Onset Primary Dystonia-Associated Cell Pathology (AID 1645839; calls by dose curve; note: potency is the fitted concentration of half-maximal effect)
# In short: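 High-content imaging quantified EGFP-TorsinA mislocalization in HEK293-derived cells inducibly expressing DYT1 mutant torsinA, after 48 h exposure to compound given together with tetracycline induction. Cell count served as a toxicity channel alongside %pathology.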
# [2] = biological target: Papain (Carica papaya) (UniProt P00784); test: Primary qHTS assay for inhibitors of the protease papain (AID 1645873);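 note: papain turnover of Z-FR-AMC read as the AMC fluorescence gain over 10 min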; note: potency is the fitted concentration of half-maximal effect
# [3] = Primary qHTS for inhibitors of nuclear receptor binding SET domain protein 2 (NSD2) in an isogenic RCH-ACV NSD2 p.E1099K mutant (9B) (AID 1645876); note: nearly all actives have a fitted effect of over 70% in size; note: potency is the fitted concentration of half-maximal effect
# [4] = Primary qHTS for inhibitors of nuclear receptor binding SET domain protein 2 (NSD2) in an RCH-ACV wild type WT cells (2C) (AID 1645877); note: nearly all actives have a fitted effect of over 70% in size; note: potency is the fitted concentration of half-maximal effect
# [5] = biological target: Cytochrome P450 2C9 (Homo sapiens) (UniProt P11712); test: Cytochrome P450 family 2 subfamily C member 9 (CYP2C9) small molecule antagonists: luciferase biochemical (cell-free) qHTS assay (AID 1645842; active = well fitted curve in the direction sought with a large enough effect in the repeat runs; an effect the other way counts as inactive or inconclusive; note: nearly all actives have a fitted effect of over 55% in size; note: potency is the fitted concentration of half-maximal effect)
# In short: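 P450-Glo CYP2C9 system: proluciferin substrate with enzyme in mix containing 0.4% BSA, 10 min at room temperature, then NADPH regeneration solution added and incubated 1 h at 37C. Detection reagent stopped reaction; luminescence read after 20 min as RLU.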
# [6] = biological target: Cytochrome P450 2D6 (Homo sapiens) (UniProt P10635); test: Cytochrome P450 family 2 subfamily D member 6 (CYP2D6) small molecule antagonists: luciferase biochemical (cell-free) qHTS assay (AID 1645840; active = well fitted curve in the direction sought with a large enough effect in the repeat runs; an effect the other way counts as inactive or inconclusive; note: nearly all actives have a fitted effect of over 55% in size; note: potency is the fitted concentration of half-maximal effect)
# In short: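 P450-Glo CYP2D6 system: proluciferin substrate converted by enzyme to luciferin, read by luminescence proportional to activity. Enzyme-substrate mix with compound 10 min at room temperature, then NADPH regeneration 1 h before detection reagent.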
# [7] = biological target: Rap guanine nucleotide exchange factor 3 (Homo sapiens) (UniProt O95398); test: Confirmatory qHTS for agonist of cAMP-regulated guanine nucleotide exchange factor 3 (EPAC1) (AID 1645881); note: nearly all actives have a fitted effect of over 75% in size; note: potency is the fitted concentration of half-maximal effect
# [8] = biological target: Rap guanine nucleotide exchange factor 3 (Homo sapiens) (UniProt O95398); test: Confirmatory qHTS for antagonist of cAMP-regulated guanine nucleotide exchange factor 3 (EPAC1) (AID 1645880); note: nearly all actives have a fitted effect of over 55% in size
# In short: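 Released BODIPY-GDP fluoresces less than Rap1-bound BODIPY-GDP; the signal is followed at 480/540 nm at 5-min intervals over 30 min, after 5 min at room temperature. Reactions contain 100 nM EPAC1, 250 nM RAP1B-BODIPY-GDP and 50 uM GDP; results are normalized to ATA and DMSO.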
# [9] = biological target: N-terminal Xaa-Pro-Lys N-methyltransferase 1 (Homo sapiens) (UniProt Q9BV86); test: Confirmatory qHTS for Inhibitors of N-terminal methyltransferase 1 (NTMT1): MTaseGlo Assay (AID 1645874);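 note: luminescence from SAH made as NTMT1 methylates SPKRIA peptide using SAM; series mostly up to about 100 µM; nearly all actives have a fitted effect of over 65% in size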
# In short: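 Enzyme mix (125 nM NTMT1, 100 uM SAM) + compound, 15 min RT; + 1 uM SPKRIA, 30 min RT, dark; MTase-Glo reagent 30 min, detection solution 30 min; luminescence. % inhibition vs no-enzyme/DMSO controls, 4-parameter Hill fit.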
# Sequence of Cytochrome P450 2C9 (Homo sapiens) (P11712 whole entry, looked up): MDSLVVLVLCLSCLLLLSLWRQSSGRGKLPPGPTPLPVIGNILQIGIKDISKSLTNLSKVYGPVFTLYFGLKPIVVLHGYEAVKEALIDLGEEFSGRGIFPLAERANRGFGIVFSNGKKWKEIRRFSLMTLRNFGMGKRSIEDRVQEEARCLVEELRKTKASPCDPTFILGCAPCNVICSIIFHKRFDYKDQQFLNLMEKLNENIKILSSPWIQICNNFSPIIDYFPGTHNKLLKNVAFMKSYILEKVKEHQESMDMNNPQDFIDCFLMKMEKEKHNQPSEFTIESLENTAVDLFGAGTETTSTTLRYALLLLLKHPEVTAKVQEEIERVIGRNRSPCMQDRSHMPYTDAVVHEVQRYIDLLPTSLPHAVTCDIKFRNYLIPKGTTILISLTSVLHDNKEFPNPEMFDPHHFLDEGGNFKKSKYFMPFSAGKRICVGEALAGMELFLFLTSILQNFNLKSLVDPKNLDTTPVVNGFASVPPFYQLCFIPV
# Sequence of Papain (Carica papaya) (P00784 whole entry, looked up, the tested form may be a part): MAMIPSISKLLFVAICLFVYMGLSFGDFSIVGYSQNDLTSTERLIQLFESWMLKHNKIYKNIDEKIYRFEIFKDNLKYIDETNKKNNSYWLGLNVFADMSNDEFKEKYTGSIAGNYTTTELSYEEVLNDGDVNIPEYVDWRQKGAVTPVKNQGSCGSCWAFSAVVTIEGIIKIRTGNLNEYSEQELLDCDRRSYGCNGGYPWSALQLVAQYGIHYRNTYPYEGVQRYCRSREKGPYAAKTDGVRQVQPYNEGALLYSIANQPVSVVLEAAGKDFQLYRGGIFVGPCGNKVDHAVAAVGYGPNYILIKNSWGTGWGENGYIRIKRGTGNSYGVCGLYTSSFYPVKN
# Sequence of Cytochrome P450 2D6 (Homo sapiens) (P10635 whole entry, looked up): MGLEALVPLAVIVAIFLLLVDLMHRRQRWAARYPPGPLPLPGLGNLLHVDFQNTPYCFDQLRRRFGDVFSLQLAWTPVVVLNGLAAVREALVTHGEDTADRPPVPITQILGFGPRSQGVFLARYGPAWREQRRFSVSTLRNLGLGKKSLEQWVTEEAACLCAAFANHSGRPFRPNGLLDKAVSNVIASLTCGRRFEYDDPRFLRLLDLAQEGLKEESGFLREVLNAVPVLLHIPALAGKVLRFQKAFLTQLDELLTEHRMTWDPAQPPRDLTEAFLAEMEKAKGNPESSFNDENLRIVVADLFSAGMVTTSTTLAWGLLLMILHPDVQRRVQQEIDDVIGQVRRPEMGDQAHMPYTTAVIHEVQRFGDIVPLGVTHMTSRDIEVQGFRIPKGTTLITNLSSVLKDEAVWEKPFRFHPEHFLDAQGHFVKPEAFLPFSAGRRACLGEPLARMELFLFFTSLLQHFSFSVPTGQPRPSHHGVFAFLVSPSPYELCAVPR
# Sequence of Rap guanine nucleotide exchange factor 3 (Homo sapiens) (O95398 whole entry, looked up): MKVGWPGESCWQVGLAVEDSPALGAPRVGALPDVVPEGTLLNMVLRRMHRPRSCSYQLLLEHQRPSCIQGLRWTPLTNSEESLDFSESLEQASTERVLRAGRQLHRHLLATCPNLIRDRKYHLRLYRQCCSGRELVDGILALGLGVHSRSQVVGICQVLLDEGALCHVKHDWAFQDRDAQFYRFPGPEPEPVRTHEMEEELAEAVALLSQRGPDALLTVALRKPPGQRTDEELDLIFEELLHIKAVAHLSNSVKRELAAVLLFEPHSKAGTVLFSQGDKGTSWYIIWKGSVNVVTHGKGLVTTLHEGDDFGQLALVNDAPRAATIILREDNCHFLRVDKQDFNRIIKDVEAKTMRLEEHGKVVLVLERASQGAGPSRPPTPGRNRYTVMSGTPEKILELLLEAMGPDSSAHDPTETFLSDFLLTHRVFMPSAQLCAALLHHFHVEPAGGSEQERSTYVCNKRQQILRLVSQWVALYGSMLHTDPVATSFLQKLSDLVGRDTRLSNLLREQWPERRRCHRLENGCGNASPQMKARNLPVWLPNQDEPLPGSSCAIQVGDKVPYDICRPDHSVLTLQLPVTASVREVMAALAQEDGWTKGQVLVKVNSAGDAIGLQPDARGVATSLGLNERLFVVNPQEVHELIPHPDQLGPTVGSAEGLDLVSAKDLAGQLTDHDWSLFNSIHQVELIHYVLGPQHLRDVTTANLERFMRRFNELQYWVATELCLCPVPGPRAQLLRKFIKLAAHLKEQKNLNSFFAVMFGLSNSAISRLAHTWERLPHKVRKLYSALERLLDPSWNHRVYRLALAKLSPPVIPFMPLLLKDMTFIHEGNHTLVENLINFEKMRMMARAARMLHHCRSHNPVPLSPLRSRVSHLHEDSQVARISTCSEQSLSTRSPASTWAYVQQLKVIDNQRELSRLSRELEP
# Sequence of N-terminal Xaa-Pro-Lys N-methyltransferase 1 (Homo sapiens) (Q9BV86 whole entry, looked up): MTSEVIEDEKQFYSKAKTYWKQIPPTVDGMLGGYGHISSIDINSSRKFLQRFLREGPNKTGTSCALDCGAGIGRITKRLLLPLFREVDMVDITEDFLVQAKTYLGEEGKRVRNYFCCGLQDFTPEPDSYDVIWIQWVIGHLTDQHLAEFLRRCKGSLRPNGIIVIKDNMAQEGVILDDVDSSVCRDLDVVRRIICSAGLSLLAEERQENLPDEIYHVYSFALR
structure (smiles),measurement,setting,value
CNCCCC12CCC(c3ccccc31)c1ccccc12,Potency,[1],12.6 µM (active)
same,Potency,[2],inactive
same,Potency,[3],21.1 µM (active) and 20.9 µM (active)
same,Potency,[4],18.8 µM (active) and 20.9 µM (active)
Nc1nnc(-c2cccc(Cl)c2Cl)c(N)n1,Potency,[1],inactive
same,Potency,[5],inactive
same,Potency,[2],inactive
same,Potency,[3],inactive
same,Potency,[4],inactive
Cn1cnc2c1c(=O)[nH]c(=O)n2C,Potency,[1],inactive
same,Potency,[2],inactive
same,Potency,[3],inactive
same,Potency,[4],inactive
Cc1ccccc1N1C(=O)c2cc(S(N)(=O)=O)c(Cl)cc2NC1C (stereo not drawn),Potency,[1],inactive
same,Potency,[6],inactive
same,Potency,[5],inactive
same,Potency,[3],inactive
same,Potency,[4],inactive
CC(C)(C)C(=O)Oc1ccc(S(=O)(=O)Nc2ccccc2C(=O)NCC(=O)O)cc1,Potency,[1],inactive
same,Potency,[6],inactive
same,Potency,[2],inactive
same,Potency,[3],inactive
same,Potency,[4],inactive
CN(C)CCOC(c1ccccc1)c1ccccc1,Potency,[1],inactive
same,Potency,[2],inactive
same,Potency,[3],inactive
same,Potency,[4],inactive
O=C(c1ccc(OCCN2CCCCC2)cc1)c1c(-c2ccc(O)cc2)sc2cc(O)ccc12,Potency,[2],inactive
same,Potency,[3],21.1 µM (active) and 23.5 µM (active) and 20.6 µM (active)
same,Potency,[4],13.3 µM (active) and 18.6 µM (active) and 18.4 µM (active)
CC1(CN2CCC(n3c(=O)[nH]c4ccccc43)CC2)OCc2ccccc2-n2cccc21 (stereo not drawn),Potency,[6],1.38 µM (active)
same,Potency,[5],9.77 µM (active)
COc1cc2nc(N3CCN(C(=O)c4ccco4)CC3)nc(N)c2cc1OC,Potency,[6],inactive
same,Potency,[5],inactive
same,Potency,[3],13 µM (active)
same,Potency,[4],13 µM (active)
CS(=O)(=O)CCNCc1ccc(-c2ccc3ncnc(Nc4ccc(OCc5cccc(F)c5)c(Cl)c4)c3c2)o1,Potency,[3],18.8 µM (active) and 9.16 µM (active) and 16.6 µM (active)
same,Potency,[4],11.9 µM (active) and 7.28 µM (active) and 16.6 µM (active)
OCCN1CCN(CCCN2c3ccccc3Sc3ccc(C(F)(F)F)cc32)CC1,Potency,[2],inactive
same,Potency,[3],18.8 µM (active)
same,Potency,[4],18.8 µM (active)
same,Potency,[7],inactive
OCCN(CCO)c1nc(N2CCCCC2)c2nc(N(CCO)CCO)nc(N3CCCCC3)c2n1,Potency,[6],4.9 µM (active)
same,Potency,[2],inactive
same,Potency,[3],6.68 µM (active) and inactive
same,Potency,[4],6.68 µM (active) and inactive
same,outcome,[8],inactive
same,Potency,[7],79.3 µM (active) and 70.6 µM (active) and 63 µM (active)
O=C(CCCN1CCC(O)(c2ccc(Cl)cc2)CC1)c1ccc(F)cc1,Potency,[5],inactive
same,Potency,[2],inactive
COc1ccccc1N1CCN(CC(O)COc2cccc3ccccc23)CC1 (stereo not drawn),Potency,[6],0.436 µM (active)
same,Potency,[2],inactive
Cn1ccc2cc3c(cc21)CCN3C(=O)Nc1cccnc1,Potency,[6],inactive
same,Potency,[5],inactive
same,Potency,[2],inactive
same,Potency,[3],inactive
same,Potency,[4],inactive
CN1CCN(CCCN2c3ccccc3Sc3ccc(Cl)cc32)CC1,Potency,[6],0.155 µM (active)
same,Potency,[5],inactive
same,Potency,[2],inactive
same,Potency,[7],inactive
COc1cc2nc(N3CCN(C(=O)C4COc5ccccc5O4)CC3)nc(N)c2cc1OC (stereo not drawn),Potency,[6],inactive
same,Potency,[5],inactive
same,Potency,[2],25.1 µM (active)
COc1cc2nc(N(C)CCCNC(=O)C3CCCO3)nc(N)c2cc1OC (stereo not drawn),Potency,[5],inactive
same,Potency,[2],22.4 µM (active)
same,Potency,[3],inactive
same,Potency,[4],inactive
CN(C)CCCN1c2ccccc2CCc2ccc(Cl)cc21,Potency,[5],inactive
same,Potency,[2],inactive
same,Potency,[4],16.8 µM (active) and 18.6 µM (active)
CC(C)NCC(O)c1ccc(O)c(O)c1 (stereo not drawn),Potency,[5],inactive
same,Potency,[2],inactive
same,Potency,[3],inactive
CN(C)CCC=C1c2ccccc2C=Cc2ccccc21,Potency,[6],3.89 µM (active) and 8.49 µM (active)
same,Potency,[5],inactive
same,Potency,[2],inactive
same,outcome,[9],inactive
same,Potency,[3],20.9 µM (active)
same,Potency,[4],23.5 µM (active)
COc1ccccc1OCCNCC(O)COc1cccc2[nH]c3ccccc3c12 (stereo not drawn),Potency,[6],1.95 µM (active)
same,Potency,[2],inactive
CCCCc1oc2ccccc2c1C(=O)c1cc(I)c(OCCN(CC)CC)c(I)c1,Potency,[2],inactive
NCCS(=O)(=O)O,Potency,[1],inactive
same,Potency,[2],inactive
same,Potency,[3],inactive
same,Potency,[4],inactive
same,outcome,[8],inactive
same,Potency,[7],inactive
COc1ccc2c(c1)c(CC(=O)O)c(C)n2C(=O)c1ccc(Cl)cc1,Potency,[6],inactive
same,Potency,[5],11 µM (active)
same,Potency,[2],inactive
same,Potency,[3],inactive
same,Potency,[4],inactive
CN1CCC(=C2c3ccccc3C=Cc3ccccc32)CC1,Potency,[6],2.19 µM (active)
same,Potency,[5],inactive
same,Potency,[2],inactive
same,Potency,[3],23.5 µM (active)
same,Potency,[4],18.6 µM (active)
O=C(c1ccc(F)cc1)C1CCN(CCn2c(=O)[nH]c3ccccc3c2=O)CC1,Potency,[1],inactive
same,Potency,[2],inactive
same,Potency,[3],inactive
same,Potency,[4],inactive

# From PubChem BioAssay (NCATS)
